This is a sample that favours compounds with a hit; in the whole collection about 5% have one here.
SENP6 inh – inhibitors of human SENP6 protease. Q9GZR1. Recombinant SENP6 catalytic domain, aminoluciferin luminescence. inhibition, % at 10 µM. actives 1.8% (n = 330,000);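 active = inhibition above about 50% at the single tested dose, limit read from the data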;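 note: plate controls were DMSO wells with enzyme for no effect and DMSO wells lacking enzyme for full effect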
SENP8 block-1 – SENP8 (human) protease inhibition; actives 0.64% (n = 360,000); inhibition, % at 20 µM; Q96LD8; recombinant SENP8, Nedd8 substrate fluorescence; in the data active = inhibition mostly above about 40%, no sharp cut-off; inactive = mostly below about 27%
Target sequence (Q96LD8 whole entry, looked up): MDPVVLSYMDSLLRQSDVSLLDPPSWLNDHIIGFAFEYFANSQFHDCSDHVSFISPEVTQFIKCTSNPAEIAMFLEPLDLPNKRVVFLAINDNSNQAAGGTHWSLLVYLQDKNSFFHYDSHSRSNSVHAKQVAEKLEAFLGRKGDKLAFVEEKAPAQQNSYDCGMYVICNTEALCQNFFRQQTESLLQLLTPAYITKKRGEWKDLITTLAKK
SENP8 block-2 – blocks the human protease SENP8. Q96LD8. inhibition, % at 10 µM. actives 1.2% (n = 330,000). purified SENP8, Z-RLRGG-aminoluciferin cleavage, luminescence; in the data active = inhibition above about 50%
EBI2 block – EBI2 (human) antagonism; inhibition, % at 5 µM; actives 0.81% (n = 360,000); EBI2 beta-arrestin recruitment, luminescence, 7a,25-OHC stimulated; in the data active = inhibition above about 38%;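 note: enzyme fragment complementation signal reports receptor beta-arrestin coupling in cells; 0% = agonist plus DMSO wells and 100% = wells without agonist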
Target sequence (P32249 whole entry, looked up, the tested form may be a part): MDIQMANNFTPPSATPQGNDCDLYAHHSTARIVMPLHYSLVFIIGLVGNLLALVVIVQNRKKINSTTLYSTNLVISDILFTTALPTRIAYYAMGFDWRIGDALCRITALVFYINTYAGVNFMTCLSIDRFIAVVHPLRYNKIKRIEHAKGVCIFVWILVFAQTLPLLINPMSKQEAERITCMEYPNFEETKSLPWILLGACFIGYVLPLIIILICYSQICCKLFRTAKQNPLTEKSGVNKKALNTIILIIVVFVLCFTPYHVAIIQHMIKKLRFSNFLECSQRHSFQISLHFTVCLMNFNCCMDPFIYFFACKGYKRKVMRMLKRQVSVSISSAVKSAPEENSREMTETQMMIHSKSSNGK
SENP7 inh – inhibitors of human SENP7 protease; inhibition, % at 5 µM; recombinant SENP7, Z-RLRGG-aminoluciferin luminescence, 40 min; actives 1.5% (n = 330,000); AID 434973; Q9BQF6;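 active = inhibition above about 50% at the single test dose, limit read from the data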;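 note: plate controls were DMSO with enzyme for no effect and no enzyme buffer wells for full effect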
AHR activator – activators of human aryl hydrocarbon receptor; AHR-responsive luciferase reporter cells, luminescence; activation, % at 5 µM; actives 2.5% (n = 320,000); AID 2796; in the data active = activation above about 47%;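 note: 0% = vehicle wells and 100% = reference agonist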
Active calls of the source: *; i = inactive; . = not tested or not shown.

SMILES	SENP6 inh	SENP8 block-1	SENP8 block-2	EBI2 block	SENP7 inh	AHR activator
COCCNC(=O)C1(C)CCCN(C(=O)c2ccccc2OC(F)(F)F)C1 (stereo unspecified)	.	14	.	-2	.	.
CC(=NOC(=O)C1CCCCC1)c1nccs1	.	9	.	-1	.	.
Cc1ccc(CNC(=O)CCn2cc(-c3ccc(C)cc3)nc2-c2ccncc2)cc1	-5	-496	-10	5	0	6
Nc1[nH]n(-c2ccccc2)c(=O)c1N=Nc1ccc2ncsc2c1	11	56*	-1	12	-6	56*
Cc1ccc(N=Nc2c(N)nn(-c3ccccc3)c2N)cc1	23	24	-8	18	11	-6
C#CC(=O)N(c1cccc(OC)c1)C(C(=O)NC1CCCC1)c1cccs1 (stereo unspecified)	4	20	-1	53*	-1	-16
CCCCn1nnnc1C(C1CC1)N1CCN(C/C=C/c2ccccc2)CC1 (stereo unspecified)	.	11	.	14	.	.
O=c1c(C=NCCN2CCNCC2)c(-c2ccccc2)[nH]n1-c1ccc([N+](=O)[O-])cc1	93*	.	90*	.	84*	4
COc1ccc(NC(=O)CC2Nc3cc(C)c(C)cc3NC2=O)c([N+](=O)[O-])c1 (stereo unspecified)	-6	24	0	-11	-5	61*
COc1ccc(-c2nc3cnccn3c2NCc2ccccc2)cc1SC1CCCCC1	-21	i	1	3	-5	50*
CN(C)c1ccc(Nc2nc(N)c3ccccc3n2)cc1	96*	13	95*	-1	99*	-5
Cc1sc2nc(CN(Cc3cccs3)C(=O)NC3CCCCC3)[nH]c(=O)c2c1C	-2	18	-11	4	10	65*
O=C(Nc1ccc(NC(=O)c2ccc(Cl)cc2Cl)cc1)c1ccc2c(c1)OCO2	-11	-64	-1	5	-7	-1
O=C(c1cccn2c(=O)c3cc4ccccc4cc3nc12)N1CCN(c2ccccc2)CC1	45	.	28	.	70*	71*
O=C(COc1ccc(Br)cc1)Nc1ccccc1C(=O)NC1CC1	-1	-20	-4	3	3	6
COc1cccc(NC(=O)c2nnn(Cc3ccc(Br)cc3F)c2N)c1	2	8	-2	0	-7	54*
Cn1cccc1CNC(=O)Nc1ccccc1	-11	11	-6	-21	5	4
O=C(Nc1ccc2c(c1)OCCO2)c1cc2sccc2n1Cc1ccc(F)cc1	-21	-8	-9	18	-6	64*
COc1ccc(-c2cc(C#N)nc(N3CCN(C)CC3)n2)cc1	17	-66	0	-1	3	73*
CCOC(=O)c1[nH]c2ccccc2c1NC(=O)CC(C)C	-16	-397	-10	-4	-12	18
COc1cc2c(cc1NC(=O)CSc1nnc(Cc3cccs3)n1C)oc1ccccc12	-25	14	-11	8	5	47*
CCOC(=O)c1c(C)[nH]c(O)c1C=Nc1ccc(Cl)cc1	22	-1	-2	1	14	77*
CC(C)(C)c1ccc(CC(=O)N2CCC2(C)C(=O)Nc2cnc3ccccc3c2)cc1 (stereo unspecified)	.	27	.	19	.	.
O=C(O)C1C=CC(C(=O)O)c2ccccc21 (stereo unspecified)	.	20	.	-6	.	.
Cc1ccc(C(=O)/C=C/C(=O)O)cc1	-3	22	-1	-10	-1	13
SMILES	SENP6 inh	SENP8 block-1	SENP8 block-2	EBI2 block	SENP7 inh	AHR activator
O=c1cc(/C=C/c2c(F)cccc2Cl)[nH]c2ccccc12	.	-389	.	0	.	61*
COc1ccc(C#Cc2c(C=O)n(C)c3ccccc23)cc1	-10	i	13	-1	3	73*
CCOc1ccc(C(=O)C(CCC(CN(C)C)C(=O)c2ccc(OCC)cc2)CN(C)C)cc1 (stereo unspecified)	.	11	.	39	.	.
COc1ccc(NC(=O)c2oc3ccccc3c2C)c(OC)c1	-16	-6	-14	17	27	58*
Nc1ncnc2c(C3OC(CO)C(O)C3O)scc12 (stereo unspecified)	.	-496	.	-5	.	.
Nc1ccccc1SCc1c(Cl)cccc1Cl	-23	20	-13	-1	-2	50*
CCCn1cc(S(=O)(=O)c2ccc(OC)cc2)c(=O)c2cc(OC)ccc21	12	-40	-3	-3	7	0
S=c1nc(-c2ccccc2)[nH]c2ccccc12	-17	24	-7	5	-5	57*
COc1cc(NC(=O)C/C(C)=N/NC(=O)c2cccc(O)c2)c(OC)cc1Cl	7	19	2	-7	6	82*
CC1(C)O[C@@H]2[C@H](O1)[C@@H](CO)O[C@H]2n1cnc2c(=O)[nH]cnc21	-12	7	-5	-8	-4	1
COc1ccc2cc3cc(C(=O)NCc4cccnc4)oc3nc2c1	3	-423	2	0	6	-2
COC(=O)c1ccc(COC(=O)C(NC(=O)Cc2ccccc2)C(C)C)cc1 (stereo unspecified)	0	3	-5	0	-5	.
O=C1/C(=C\c2cc(Cl)c(O)c(Cl)c2)SC(=S)N1Cc1ccccc1	.	48*	.	4	.	.
Cc1ccc(S(=O)(=O)NCc2ccccc2)cc1C(=O)NCc1ccccn1	3	8	5	-4	-4	1
CC(=C\C(=O)O)/C(=C/c1ccc(C)o1)C(=O)O	6	12	-5	-7	3	1
O=C(CSc1ncccn1)n1c2c(c3ccccc31)CCCC2	-14	13	-7	-3	-3	70*
CC(C)(C)CN1CCN(CC#Cc2ccccc2)CC1CCO (stereo unspecified)	3	7	-1	-10	-9	59*
Cc1cccc(C2(c3cccc(C)c3)CC2C(=O)Nc2ccc([N+](=O)[O-])cc2O)c1 (stereo unspecified)	-11	18	-3	20	-8	77*
O=C(CSc1ccc(-c2cccnc2)nn1)c1ccc([N+](=O)[O-])cc1	-14	22	0	-6	-1	58*
Cn1ccnc1SCC(=O)Nc1sccc1C#N	-13	0	-4	-7	1	51*
COc1ccc(C2c3[nH]c4ccccc4c3CCN2Cc2ccoc2)c(F)c1 (stereo unspecified)	5	-101	-4	13	0	47*
O=C1CN(C(=S)NC(=O)c2ccc(-c3ccccc3)cc2)CCN1	-5	8	-9	0	-9	6
Cc1ccsc1C(=O)OCC(=O)NCc1cccs1	.	3	.	-10	.	.
Cc1cnn(-c2nc(-c3cccs3)cc(C(F)(F)F)n2)c1	-9	-280	5	-18	16	5
c1csc(-c2nn3c(C4COc5ccccc5O4)nnc3s2)c1 (stereo unspecified)	-30	-16	-7	-16	1	62*
O=C(Nc1ccc(Nc2ccccc2)cc1)c1cc([N+](=O)[O-])ccc1Cl	-16	23	0	22	6	-5
CC(=O)c1ccc(Oc2cnccn2)cc1	3	7	-2	-1	-1	5

Compound activity deposited in PubChem BioAssay by several laboratories.
